# Bioassay records deposited in PubChem by National Center for Advancing Translational Sciences (NCATS).
# Only some compounds are listed: those with a hit (about 19% of all), similar ones and a draw of the others.
# Pf growth 48h = inhibits P. falciparum growth in the first generation, 48 h. P. falciparum luciferase growth in erythrocytes, 48 h. Potency, µM (top dose mostly 28.7 µM), usual class: inhibitors. hit rate 5.9% among 310,000. AID 504832
#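 Luminescence readout; reporter = integrated firefly luciferase in P. falciparum. RBC culture at 2% hematocrit, 0.1% parasitemia final, 37 C/5% CO2; decreased signal taken as growth inhibition.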
# CHX counter = counter-screen hit for Shiga toxin inhibitors, cycloheximide; cell reporter, cycloheximide protein synthesis inhibition counterscreen; AID 2314; max response, %; hit rate 12% among 300,000; in the data active = max response mostly above about 13%, no sharp cut-off; inactive = mostly below about 14%; also: read at 38.3 µM for the half of the compounds with a filed dose
# SARS PLpro yeast = SARS-CoV PLP inhibition in yeast; Potency, µM (series often up to 32.9 µM), actives largely listed as activators; AID 485353; hit rate 0.19% among 330,000; S. cerevisiae expressing SARS-CoV PLpro, growth rescue; calls by dose curve; also: nearly all actives have a fitted effect of over 55% in size
# Pf growth 96h = P. falciparum growth inhibition at 96 hours | P. falciparum luciferase reporter growth, 96 h | hit rate 6.9% among 320,000 | Potency, µM (highest dose often 28.7 µM), most hits filed as inhibitors
#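 Compounds incubated with erythrocytes infected by luciferase-expressing P. falciparum (2% hematocrit, 0.05% parasitemia final) for 96 hours, 37 C in 5% CO2. Growth inhibition scored as decreased luciferase luminescence.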
# Shiga inhibitor = blocks Shiga toxin action in Vero cells; Vero cells, Shiga toxin protein synthesis inhibition reporter; inhibition, % at 38.7 µM; hit rate 9.2% among 290,000; AID 2315; in the data active = inhibition mostly above about 28%, no sharp cut-off; inactive = mostly below about 43%
# AMA1-RON2 inh = AMA1-RON2 (P. falciparum) interaction inhibition. Potency, µM (series often up to 58.2 µM), hits mostly inhibitors. AlphaScreen AMA1-biotinylated RON2 peptide binding. hit rate 0.2% among 360,000. AID 720542; also: nearly all actives have a fitted effect of over 45% in size
#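 AMA1 (3D7) with his tag at 25 nM final met compounds first, then biotinylated RON2 peptide at 25 nM; detection used donor plus acceptor beads, 10 µg/mL apiece, read by AlphaScreen after 30 min at room temperature.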
# A number is an active result; 0 = inactive; ? = inconclusive; - = no result given. Unless noted, calls follow the shape of the dose curve; as a rule, active = well fitted curve in the direction sought with a large enough effect; inconclusive = small, poorly fitted or top-dose-only effect, or another doubt; inactive = no such curve, though single readings can be large; an effect the other way counts as inactive or inconclusive.
SMILES,Pf growth 48h,CHX counter,SARS PLpro yeast,Pf growth 96h,Shiga inhibitor,AMA1-RON2 inh
Cc1ccc2nc(-c3cc(N)cc(N)c3)oc2c1,0,17,0,0,0,0
NCCCC[C@H]1CN=C(N)N1CCC12CC3CC(CC(C3)C1)C2,9.3µM,0,0,3.7µM,0,0
O=C(CN1C(=O)C2C3C=CC(C3)C2C1=O)Nc1ccc2c(c1)OCCO2 (stereo not given),0,0,0,0,60,0
Cn1c(=O)[nH]c(=O)c2c1nc(NCCCn1ccnc1)n2Cc1ccccc1,0,0,0,0,0,0
N#CC1(c2ccccc2)CCN(C2CC(=O)N(c3cccc(F)c3)C2=O)CC1 (stereo not given),0,0,0,8.28µM,0,0
